Consider ten molecules from PubChem BioAssay (NCI).

Test [1] can be described thus: NCI Yeast Anticancer Drug Screen. Data for the rad50 strain (AID 155).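 Also: 0% = growth of vehicle-only cultures of the same strain.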 Particulars: S. cerevisiae rad50 strain growth inhibition, stronger effect = higher value. In short, it runs like this:
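Yeast carrying a defined DNA repair defect were exposed to test compounds, and growth was compared with vehicle-treated controls to give percent inhibition.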

Test [2] is described as follows: NCI Yeast Anticancer Drug Screen. Data for the mec2-1 strain (AID 157). Particulars: S. cerevisiae mec2-1 strain, stronger effect = higher value. In short, it runs like this:
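Mutant yeast (mec2-1) grown with compound; growth inhibition relative to vehicle control reported.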

A short description of test [3]: NCI Yeast Anticancer Drug Screen. Data for the sgs1 mgt1 strain (AID 161).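 Also: 0% = growth of cultures given vehicle only.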 The settings on record: S. cerevisiae sgs1 mgt1 strain, stronger effect = higher value. The procedure, abridged:
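This yeast growth screen uses a strain with defined DNA-repair lesions; compound-treated growth is compared with vehicle-treated growth.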

A short description of test [4]: NCI Yeast Anticancer Drug Screen. Data for the cln2 rad14 strain (AID 165).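 Also: 0% = growth equal to vehicle treated cultures.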 The settings on record: S. cerevisiae cln2 rad14 strain, stronger effect = higher value. In short, it runs like this:
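Readout is yeast growth inhibition versus vehicle-treated controls, using a strain with cln2 and rad14 alterations exposed to compound.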

Test [5] is described as follows: NCI Yeast Anticancer Drug Screen. Data for the bub3 strain (AID 167). The settings on record: S. cerevisiae bub3 mutant strain, stronger effect = higher value. The procedure, abridged: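 Compounds were applied to a genetically altered yeast strain carrying a cell-cycle control defect. Growth inhibition was scored against vehicle-treated controls.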
Test [6] in a line: NCI Yeast Anticancer Drug Screen. Data for the mlh1 rad18 strain (AID 175). Particulars: S. cerevisiae mlh1 rad18 strain growth inhibition, stronger effect = higher value. The procedure, abridged:
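Genetically defined yeast (DNA repair-deficient) exposed to compounds; growth inhibition determined relative to vehicle.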

Setting [7] is: at 5.0 µM (retest, dose inferred, filed as 0.5).
Setting [8] is: at 50.0 µM (retest, dose inferred, filed as 5.0).

The panel holds about 79,000 compounds, 15% with a hit somewhere; the sample as a whole holds those more often. Unmarked numbers belong to inactive results. Calls of active or inactive are those of the source. Rule as the data show it: active = growth inhibition above about 70%; inactive = the rest.

As to `CCN(CCN1C(=O)C2CCCCC2C1=O)c1ccc(N=O)c(C)c1` (stereo not given), the growth inhibition in test [1] (setting [7]) was 71% (active); in test [1] (setting [8]), 97% (active); in test [1] (at 50.0 µM), 98.8% (active); in test [2] (setting [7]) it was 66%; in test [2] (setting [8]) it was 99% (active); in test [2] (at 50.0 µM), 98.8% (active). In addition, the growth inhibition in test [3] (setting [7]) was 28%; in test [3] (setting [8]) it was 99% (active); in test [3] (at 50.0 µM) it was 97.9% (active); in test [4] (setting [7]) it was 23%; in test [4] (setting [8]), 96% (active); in test [4] (at 50.0 µM), 88.6% (active). The growth inhibition in test [5] (setting [7]) was 48%; in test [5] (setting [8]), 98% (active); in test [5] (at 50.0 µM), 99.1% (active); in test [6] (setting [7]), 72% (active); in test [6] (setting [8]), 97% (active); in test [6] (at 50.0 µM), 97.5% (active).
`CCOC(=O)N1C2C=CC(=O)C(C=C2)N1C(=O)OCC` (stereo not given): the growth inhibition is -1% in test [1] (setting [7]); 43% in test [1] (setting [8]); 72.8% (active) in test [1] (at 50.0 µM); -9% in test [2] (setting [7]); 61% in test [2] (setting [8]); 85.5% (active) in test [2] (at 50.0 µM). The growth inhibition in test [3] (setting [7]) was 1%; in test [3] (setting [8]), 73% (active); in test [3] (at 50.0 µM) it was 85.1% (active); in test [4] (setting [7]) it was 7%; in test [4] (setting [8]), 30%; in test [4] (at 50.0 µM), 67.8%. In addition, the growth inhibition is 1% in test [5] (setting [7]); 61% in test [5] (setting [8]); 86.7% (active) in test [5] (at 50.0 µM); 18% in test [6] (setting [7]); 85% (active) in test [6] (setting [8]); 94.3% (active) in test [6] (at 50.0 µM).
For `COc1ccc(CN2C(=O)C(Cl)=C(Cl)C2=O)c(OC)c1`, the growth inhibition is -1% in test [1] (setting [7]); 50% in test [1] (setting [8]); 99.5% (active) in test [1] (at 50.0 µM); 4% in test [2] (setting [7]); 59% in test [2] (setting [8]); 99.7% (active) in test [2] (at 50.0 µM). Further, the growth inhibition in test [3] (setting [7]) was -2%; in test [3] (setting [8]) it was 73% (active); in test [3] (at 50.0 µM), 99.6% (active); in test [4] (setting [7]), -4%; in test [4] (setting [8]) it was 27%; in test [4] (at 50.0 µM), 99% (active). For the same molecule, the growth inhibition is -2% in test [5] (setting [7]); 68% in test [5] (setting [8]); 99.5% (active) in test [5] (at 50.0 µM); -2% in test [6] (setting [7]); 44% in test [6] (setting [8]); 99.5% (active) in test [6] (at 50.0 µM).
Turning to `c1ccc([P+](C[P+](c2ccccc2)(c2ccccc2)c2ccccc2)(c2ccccc2)c2ccccc2)cc1`, the growth inhibition in test [1] (setting [7]) is 98% (active); in test [1] (setting [8]), 99% (active); in test [1] (at 50.0 µM) it was 47.4%; in test [2] (setting [7]), 98% (active); in test [2] (setting [8]) it was 100% (active); in test [2] (at 50.0 µM), 99.5% (active). The growth inhibition was 98% (active) in test [3] (setting [7]); 99% (active) in test [3] (setting [8]); 58.4% in test [3] (at 50.0 µM); 97% (active) in test [4] (setting [7]); 99% (active) in test [4] (setting [8]); 99.4% (active) in test [4] (at 50.0 µM). In addition, the growth inhibition in test [5] (setting [7]) was 98% (active); in test [5] (setting [8]) it was 99% (active); in test [5] (at 50.0 µM), 99.7% (active); in test [6] (setting [7]), 98% (active); in test [6] (setting [8]), 99% (active); in test [6] (at 50.0 µM) it was 99.5% (active).
With `CCCCCCCCCCCCCCCCCc1nnc(N)o1`, the growth inhibition in test [1] (setting [7]) is 1%; in test [1] (setting [8]) it was 24%; in test [1] (at 50.0 µM), -11.8%; in test [2] (setting [7]) it was 7%; in test [2] (setting [8]) it was 33%; in test [2] (at 50.0 µM), -0.5%. Also, the growth inhibition was 18% in test [3] (setting [7]); 51% in test [3] (setting [8]); 19% in test [3] (at 50.0 µM); 1% in test [4] (setting [7]); 36% in test [4] (setting [8]); 45.6% in test [4] (at 50.0 µM). The growth inhibition in test [5] (setting [7]) is 6%; in test [5] (setting [8]) it was 40%; in test [5] (at 50.0 µM), 11.2%; in test [6] (setting [7]) it was 6%; in test [6] (setting [8]) it was 25%; in test [6] (at 50.0 µM), -3.6%.
On to `CCCCc1ccc2nc(C)cc(N=[N+]=[N-])c2c1`, for which the growth inhibition in test [1] (setting [7]) is 2%; in test [1] (setting [8]), 98% (active); in test [1] (at 50.0 µM), 89.7% (active); in test [2] (setting [7]), -14%; in test [2] (setting [8]), 90% (active); in test [2] (at 50.0 µM), 99% (active). For the same molecule, the growth inhibition is -6% in test [3] (setting [7]); 96% (active) in test [3] (setting [8]); 94.8% (active) in test [3] (at 50.0 µM); -14% in test [4] (setting [7]); 48% in test [4] (setting [8]); 94.7% (active) in test [4] (at 50.0 µM). The growth inhibition was -9% in test [5] (setting [7]); 92% (active) in test [5] (setting [8]); 97.2% (active) in test [5] (at 50.0 µM); -2% in test [6] (setting [7]); 98% (active) in test [6] (setting [8]); 96.3% (active) in test [6] (at 50.0 µM).
Turning to `CCCCNc1cccc2ncccc12`, the growth inhibition in test [1] (setting [7]) was 11%; in test [1] (setting [8]), 53%; in test [1] (at 50.0 µM), 17.1%; in test [2] (setting [7]), 9%; in test [2] (setting [8]) it was 34%; in test [2] (at 50.0 µM), 9.85%. Moreover, the growth inhibition in test [3] (setting [7]) is 14%; in test [3] (setting [8]), 58%; in test [3] (at 50.0 µM) it was 21.8%; in test [4] (setting [7]), 9%; in test [4] (setting [8]), 28%; in test [4] (at 50.0 µM) it was -3.9%. The growth inhibition in test [5] (setting [7]) was 4%; in test [5] (setting [8]), 31%; in test [5] (at 50.0 µM), -4.2%; in test [6] (setting [7]), 21%; in test [6] (setting [8]), 57%; in test [6] (at 50.0 µM), 50%.
On to `COC(O)C(=O)c1ccc2c(c1)CC1(C2)Cc2cc3c(cc2C1=O)CCC3` (stereo not given), for which the growth inhibition in test [1] (setting [7]) was 28%; in test [1] (setting [8]) it was 99% (active); in test [1] (at 50.0 µM), 20.2%; in test [2] (setting [7]), 40%; in test [2] (setting [8]), 99% (active); in test [2] (at 50.0 µM), 23.9%. Besides, the growth inhibition is 33% in test [3] (setting [7]); 98% (active) in test [3] (setting [8]); 52.1% in test [3] (at 50.0 µM); 23% in test [4] (setting [7]); 99% (active) in test [4] (setting [8]); 57.4% in test [4] (at 50.0 µM). Also, the growth inhibition was 35% in test [5] (setting [7]); 99% (active) in test [5] (setting [8]); 31.6% in test [5] (at 50.0 µM); 41% in test [6] (setting [7]); 99% (active) in test [6] (setting [8]); 45.9% in test [6] (at 50.0 µM).
On to `CSc1nc(N)c2cnn(C3OC(CO)C(O)C3O)c2n1` (stereo not given), for which the growth inhibition is -9% in test [1] (setting [7]); 8% in test [1] (setting [8]); 9.55% in test [1] (at 50.0 µM); -12% in test [2] (setting [7]); -11% in test [2] (setting [8]); 2.8% in test [2] (at 50.0 µM). The growth inhibition is -25% in test [3] (setting [7]); -6% in test [3] (setting [8]); 15.2% in test [3] (at 50.0 µM); 7% in test [4] (setting [7]); 28% in test [4] (setting [8]); 6.8% in test [4] (at 50.0 µM). The growth inhibition in test [5] (setting [7]) is 3%; in test [5] (setting [8]), 80% (active); in test [5] (at 50.0 µM) it was 12%; in test [6] (setting [7]), -20%; in test [6] (setting [8]) it was -12%; in test [6] (at 50.0 µM) it was 22%.
For the molecule `O=C(Cc1c[nH]c2ccccc12)N/N=C/c1ccc(Cl)cc1[N+](=O)[O-]`, the growth inhibition is -5% in test [1] (setting [7]); 73% (active) in test [1] (setting [8]); 39.8% in test [1] (at 50.0 µM); 1% in test [2] (setting [7]); 88% (active) in test [2] (setting [8]); 20.4% in test [2] (at 50.0 µM). For the same molecule, the growth inhibition in test [3] (setting [7]) is -4%; in test [3] (setting [8]), 94% (active); in test [3] (at 50.0 µM), 36.6%; in test [4] (setting [7]) it was -5%; in test [4] (setting [8]), 89% (active); in test [4] (at 50.0 µM), 38.8%. Further, the growth inhibition was -3% in test [5] (setting [7]); 93% (active) in test [5] (setting [8]); 19.5% in test [5] (at 50.0 µM); 13% in test [6] (setting [7]); 90% (active) in test [6] (setting [8]); 66.7% in test [6] (at 50.0 µM).
